The nature of test [1]: NCI Yeast Anticancer Drug Screen. Data for the rad50 strain (AID 155).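 Further: 0% = growth of vehicle-only cultures of the same strain.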 The note with it: S. cerevisiae rad50 strain growth inhibition; at 50.0 µM; hits give high values. An outline of the steps:
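Genetically altered yeast (DNA repair pathway); compound treatment; growth inhibition vs vehicle ctrl.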

Test [2] in a line: NCI Yeast Anticancer Drug Screen. Data for the mec2-1 strain (AID 157). The note with it: S. cerevisiae mec2-1 strain, at 50.0 µM, hits give high values. The method, boiled down: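 Test agents were screened against the mec2-1 yeast strain, with defined DNA repair or cell cycle alteration. Growth was scored as inhibition against vehicle-only controls.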
Test [3] is described as follows: NCI Yeast Anticancer Drug Screen. Data for the sgs1 mgt1 strain (AID 161).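 Further: 0% = growth of cultures given vehicle only.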 As to conditions: S. cerevisiae sgs1 mgt1 strain, at 50.0 µM, hits give high values. An outline of the steps: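 Inhibition of yeast growth, normalised to vehicle-treated controls, is reported for a strain bearing genetic alterations in DNA damage repair.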
Test [4] in a line: NCI Yeast Anticancer Drug Screen. Data for the cln2 rad14 strain (AID 165).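 Further: 0% = growth equal to vehicle treated cultures.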 As to conditions: S. cerevisiae cln2 rad14 strain, at 50.0 µM, hits give high values. An outline of the steps: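 Growth of compound-exposed yeast (cln2 rad14 genotype) measured and expressed as inhibition relative to vehicle.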
Test [5] in a line: NCI Yeast Anticancer Drug Screen. Data for the bub3 strain (AID 167). As to conditions: S. cerevisiae bub3 mutant strain, at 50.0 µM, hits give high values. An outline of the steps:
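Yeast carrying a defined mutation is treated with each compound, and growth is compared with that of vehicle-exposed cells to give inhibition.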

Test [6] is described as follows: NCI Yeast Anticancer Drug Screen. Data for the mlh1 rad18 strain (AID 175). The note with it: S. cerevisiae mlh1 rad18 strain growth inhibition; at 50.0 µM; hits give high values. An outline of the steps: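 In this whole-cell yeast screen, a strain with altered DNA damage repair is challenged with compound, and its growth is measured against matched vehicle-treated controls.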

Compounds without any hit were thinned out: in the full panel of roughly 79,000, 15% have a hit. Values without a mark were called inactive. Active and inactive are the calls of the source. No stated cut-off is given here; in the data, active means growth inhibition above about 70%; inactive means the rest.

Experimental findings from PubChem BioAssay (NCI) are described below.

With `CCN(CC)CCC1(C#N)Cc2ccccc2N(CC)c2ccccc21` (stereo unspecified), the growth inhibition in test [1] is 41.8%; in test [2], 5.05%; in test [3] it was 9.45%; in test [4], 15.6%; in test [5], 7.3%; in test [6], -19.6%.

As to `COc1ccc(C2CC(=O)N(CC(=O)O)C(=O)C2)cc1`, the growth inhibition was 13.9% in test [1]; 14.8% in test [2]; 8.3% in test [3]; -17% in test [4]; -9.4% in test [5]; 7.55% in test [6].

For the compound `CCN(CC)CCOc1ccc(N2Cc3cc(OC)c(OC)cc3C2=O)cc1`, the growth inhibition was -11.9% in test [1]; -7.45% in test [2]; -4.2% in test [3]; 13.5% in test [4]; 8.6% in test [5]; -13.8% in test [6].

For `Nc1ccccc1Nc1ccncc1`, the growth inhibition in test [1] is -3%; in test [2] it was 11.2%; in test [3] it was -1.7%; in test [4], -26.9%; in test [5] it was -23.8%; in test [6], -5.7%.

On to `CCc1nnc(-c2nsc3ccccc23)s1`, for which the growth inhibition in test [1] was 38.5%; in test [2] it was -22.9%; in test [3] it was 6.4%; in test [4], -12.8%; in test [5], 15.8%; in test [6], 23.3%.

In the case of `COC(=O)OC/C=C\COC(=O)OC`, the growth inhibition is 5.8% in test [1]; -4.05% in test [2]; -13.6% in test [3]; -11.4% in test [4]; 4.55% in test [5]; 13.6% in test [6].

Consider `CC1(C)CC(NC(=O)C(C)(C)Oc2ccc(Cl)cc2)CC(C)(C)N1`, for which the growth inhibition was 32.5% in test [1]; 6% in test [2]; 25.9% in test [3]; -12% in test [4]; 9.15% in test [5]; 25.8% in test [6].

In the case of `C=COCCC(C(=O)OCC)C(=O)OCC`, the growth inhibition is 13.5% in test [1]; 26.5% in test [2]; 17.8% in test [3]; 4.2% in test [4]; 40.6% in test [5]; 13.1% in test [6].

Take `CC(C)=NNC(=O)c1n[nH]c(C)c1N=NN(C)C`: the growth inhibition in test [1] was 12.5%; in test [2], -23.4%; in test [3] it was 6.5%; in test [4], -0.65%; in test [5] it was -9.4%; in test [6] it was 20.5%.

For the compound `Cc1ccn2nnnc2c1`, the growth inhibition in test [1] is -8.45%; in test [2] it was -11.2%; in test [3], -1.2%; in test [4] it was 1%; in test [5] it was 3.45%; in test [6], -17.6%.

`NNC(=O)Cc1c[nH]c2ccccc12`: the growth inhibition was 7.1% in test [1]; 9.4% in test [2]; 5.85% in test [3]; -7.55% in test [4]; 6% in test [5]; 2.25% in test [6].

In the case of `C1CCC(N(CCN(C2CCCCC2)C2CCCCC2)C2CCCCC2)CC1`, the growth inhibition in test [1] was -38.5%; in test [2], -32.8%; in test [3], -26.7%; in test [4] it was 15.3%; in test [5], 5.6%; in test [6], -11.9%.

Regarding `C=C1CC(C)(Cn2c(N)nc3nc[nH]c3c2=O)OC1=O` (stereo unspecified), the growth inhibition in test [1] is 11.7%; in test [2], 5.95%; in test [3] it was 11.1%; in test [4] it was 12.9%; in test [5], 14.1%; in test [6], 4.8%.

In the case of `CC(C)CCc1n[nH]c(=O)n1/N=C\c1ccccc1`, the growth inhibition in test [1] is -4.25%; in test [2], -9.35%; in test [3] it was -0.05%; in test [4] it was -10.6%; in test [5] it was 19.1%; in test [6] it was 26.6%.

As to `CC1(C)COC(C2(C)C(=O)C=C(c3ccccc3)c3ccccc32)=N1` (stereo unspecified), the growth inhibition is 25.3% in test [1]; -11.8% in test [2]; 29.8% in test [3]; 12.8% in test [4]; 3.9% in test [5]; 11.8% in test [6].

With `CC(C)(C)NC(=O)NCc1ccc(Cl)c(Cl)c1`, the growth inhibition in test [1] is 2.95%; in test [2], 27.4%; in test [3] it was 17.8%; in test [4], -6.05%; in test [5], -5.05%; in test [6], 21.6%.

As to `O=C(/C=C(/CC(O)(c1ccccc1)c1ccccc1)Nc1ccccc1)c1ccccc1`, the growth inhibition in test [1] was 10.3%; in test [2] it was -2.7%; in test [3], -6.4%; in test [4], 2.35%; in test [5] it was -1.2%; in test [6], -2.1%.

For `O=C1c2ccccc2-c2nc3cc4ccccc4cc3nc21`, the growth inhibition in test [1] was 20.1%; in test [2] it was 15.6%; in test [3], 22.5%; in test [4] it was 5.85%; in test [5], 11.4%; in test [6] it was 74% (active).

Turning to `COc1ccc(/C=C/C(=O)c2cc(C(=O)O)c(OC)cc2OC)cc1OC`, the growth inhibition is 4% in test [1]; -6.45% in test [2]; 22.4% in test [3]; 14.2% in test [4]; 17.9% in test [5]; -20.8% in test [6].

Turning to `CC1CC(C#N)=C2NCCCCN2C1=O` (stereo unspecified), the growth inhibition was -21.6% in test [1]; -44.8% in test [2]; -2.25% in test [3]; 3.65% in test [4]; -7.9% in test [5]; -14.3% in test [6].

`C/C(=N/Nc1ccc([N+](=O)[O-])cc1[N+](=O)[O-])c1ccc(Sc2ccc(/C(C)=N/Nc3ccc([N+](=O)[O-])cc3[N+](=O)[O-])cc2)cc1`: the growth inhibition in test [1] is -13.2%; in test [2], -21.1%; in test [3], -10.3%; in test [4], -19.4%; in test [5] it was -14.9%; in test [6], -23.4%.
